Bioassay records as filed in PubChem.
IDE inh: human IDE inhibitors in live cells, primary screen, fluorescence polarization, HEK cells, FAbetaB substrate; Insulin-degrading enzyme (Homo sapiens), P14735; FAbetaB cleavage; inhibition, % at 5.59 µM; actives 0.41% (n = 320,000);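 active = percent inhibition above the average of all tested compounds plus 3 SD, set per screening campaign, cut at about 16% in these data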;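 also: IDE supplied by intact live HEK cells; FP after avidin binding of uncleaved biotin substrate so inhibition keeps polarization high; 0% = DMSO wells and 100% = 60 µM reference IDE inhibitor Ii1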
LANA-H2B inh: blockers of LANA interaction with H2A/H2B – biochemical, FP readout, HTS, primary screen; actives 0.6% (n = 320,000); cell-free LANA-H2A/H2B peptide, fluorescence polarization; inhibition, % (test concentration not listed); in the data active = inhibition mostly above about 10%, no sharp cut-off; inactive = mostly below about 6.7%
IDE cell activ: human IDE activators in live cells, primary screen, fluorescence polarization, HEK cells, FAbeta-B substrate. Insulin-degrading enzyme (Homo sapiens), P14735. FAbeta-B cleavage; 0% vehicle, 100% cell-free pure enzyme wells. activation, % at 5.96 µM. actives 0.073% (n = 340,000). AID 493087, 2011;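 active = activation above the mean of all tested compounds plus 3 SD, set per screening campaign, cut at about 17% in these data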
Mot1-301 SUMO: yeast Mot1-301 growth rescue at high temperature, primary screen, SUMOylation pathway inhibitor project, S. cerevisiae, ATP luminescence, 38.5C; S. cerevisiae Mot1-301 growth rescue; percent above DMSO median, 100 means doubled; growth rescue, % at 18.8 µM; actives 1% (n = 320,000); AID 2716, 2010;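 active = every valid replicate shows activation above 250% relative to neutral control wells; inactive = the rest, any valid replicate at or below 250%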;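 also: OY570 slx delta 5 strain wells were the positive control but not used for scaling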
HDAC3 inhib: HDAC3 deacetylase inhibitors, primary screen, biochemical, fluorescence, cell-free homogeneous; Histone deacetylase 3 (Homo sapiens), O15379; recombinant HDAC3, fluorogenic peptide/trypsin coupled; inhibition, % at 8.3 µM; actives 0.15% (n = 320,000); AID 2718, 2010; in the data active = inhibition above about 26%, passing the limit was not always enough
Target sequence (O15379 whole entry, looked up): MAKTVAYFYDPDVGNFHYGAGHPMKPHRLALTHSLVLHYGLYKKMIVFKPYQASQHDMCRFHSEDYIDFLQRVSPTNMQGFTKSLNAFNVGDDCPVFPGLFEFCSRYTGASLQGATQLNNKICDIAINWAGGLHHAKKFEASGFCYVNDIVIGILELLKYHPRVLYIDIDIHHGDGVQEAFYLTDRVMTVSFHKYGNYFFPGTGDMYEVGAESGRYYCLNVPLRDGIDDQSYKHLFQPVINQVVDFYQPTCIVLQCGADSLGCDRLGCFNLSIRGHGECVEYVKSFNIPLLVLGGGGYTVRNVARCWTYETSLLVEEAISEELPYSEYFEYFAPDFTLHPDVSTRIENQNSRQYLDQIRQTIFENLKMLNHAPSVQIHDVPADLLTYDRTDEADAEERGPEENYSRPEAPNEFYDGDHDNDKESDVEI
Yeast Mot1 SUMO: growth restoration of Mot1-301 yeast on galactose, dose response, SUMO pathway inhibitor project, whole organism, S. cerevisiae, ATP luminescence, cherry-picked samples; AID 493004, 2010; 2,300 tested, under 10 active; shares compounds with Mot1-301 SUMO; growth activity, percent, % at 42 µM; S. cerevisiae Mot1-301 galactose growth, 24 h; -100 = growth of slx-deleted rescue strain;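 active = Signal drops as the depositor expects, and the fitted half-maximal dose is no more than ten times the top valid tested dose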;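 also: more negative values mean stronger growth rescue toward the control strain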
Active calls of the source: *; ? = inconclusive; . = not tested or not shown; + = active, no number; [ ] = remark or other dose. Most compounds without a hit are left out; they make up all but 2.1% or so of the library.

SMILES	IDE inh	LANA-H2B inh	IDE cell activ	Mot1-301 SUMO	HDAC3 inhib	Yeast Mot1 SUMO
CS(=O)(=O)c1nc(-c2ccc(F)cc2)cc(C(F)(F)F)n1	.	.	0.1	.	.	.
COC(=O)Cn1c(=NC(=O)c2ccc(S(=O)(=O)N3CCOCC3)cc2)sc2cc(S(N)(=O)=O)ccc21	2.2	0.4	6.9	-14.1	-1.4	.
CCCc1nccn1S(=O)(=O)c1cc(OC)ccc1OC	6.9	-1.1	0.9	.	0.0	.
C=CCSc1nnc2c(n1)[nH]c1c(C)cccc12	1.4	5.5	-3.1	531.7*	2.3	-1.1
Cc1cc(C)n(C(=O)CNC(=O)c2cccc(F)c2)n1	.	.	7.3	.	.	.
CC(=O)c1c(N)[nH]c(-c2ccccc2)nc1=S	3.6	0.4	-11.7	886.3*	-1.6	0.3
O=C(N/N=C\c1c(O)ccc2ccccc12)c1ccc(O)cc1	2.1	2.4	-0.4	47.0	6.9	.
O=C(Nc1ccc(C(F)(F)F)cc1)c1csc(-c2ccncc2)n1	-1.6	-0.1	-2.2	3.0	11.9	.
O=c1[nH]cnc2sc3c(c12)CCC3	-2.7	1.3	3.0	625.8*	3.4	-0.2
COc1cc(/C=C(\NC(=O)c2ccccc2)C(=O)Nc2nccs2)ccc1OC(C)=O	1.4	2.7	2.0	395.1*	2.3	0.4
Nc1ccc2c(c1)OCCOCCOCCOCCOCCO2	2.1	6.2	4.3	-22.7	-0.1	.
COc1ccccc1N1CCN(C(=O)c2cccc(S(=O)(=O)N3c4ccccc4CC3C)c2)CC1 (stereo not given)	.	.	1.1	.	.	.
CC(=O)N1CCCc2cc(S(=O)(=O)Nc3ccc(C)cc3C)ccc21	2.1	-1.6	2.2	473.9*	-10.8	0.5
Cc1oc2c(CN3CCCC(C)C3)c(O)ccc2c(=O)c1-c1ccccc1 (stereo not given)	-6.5	-0.1	-0.3	-4.4	-37.6	.
COc1ccc(NC(=O)c2ccccc2NC(=O)NC2CCCCC2)cc1	-4.0	4.0	8.7	521.9*	1.5	-0.2
O=C(Cc1cccs1)N(CC1CCCO1)C1(C(=O)NC2CCCC2)CCCCC1 (stereo not given)	-1.3	0.1	3.7	34.5	-2.2	.
COc1ccccc1N1CCN(C(=O)c2ccc(-c3ccccc3)cc2)CC1	2.0	1.4	-1.3	+	1.7	-0.1
COc1ccc(N(C)C(=O)c2cc3c(s2)-c2ccc(Cl)cc2S(=O)(=O)C3)c(OC)c1	1.0	2.5	7.6	332.1	7.0	.
O=C(Nc1ccccc1Cl)N1CCN(c2ccc3nnc(-c4ccc(F)cc4)n3n2)CC1	1.6	-1.3	-9.1	-0.1	-2.1	.
COc1ccc(CN2C(=O)/C(=C/c3ccncc3)SC2=S)cc1	3.5	2.0	-4.9	22.6	1.8	.
CCOC(=O)Cn1c(C)c(Br)c(=O)c2cccc(C)c21	4.1	-5.9	2.8	+	8.2	-0.4
CCCCN(C)C(=O)c1cn(C)c2ccc(S(=O)(=O)N3CCC(C)CC3)cc2c1=O	-1.8	-1.8	0.5	-7.5	-4.2	.
COc1ccccc1NC(=O)Nc1ccc(S(=O)(=O)Nc2onc(C)c2C)cc1	-1.3	-3.5	-2.5	-9.1	-1.9	.
CCOc1ccccc1NC(=O)c1cccc(N2C(=O)CCC2=O)c1	3.8	9.5	6.5	5.4	4.1	.
COc1ccccc1NC(=O)c1nn(-c2cccc(C(F)(F)F)c2)ccc1=O	8.1	0.7	1.0	+	1.0	-0.3
SMILES	IDE inh	LANA-H2B inh	IDE cell activ	Mot1-301 SUMO	HDAC3 inhib	Yeast Mot1 SUMO
COc1ccc(/C=C(/C#N)S(=O)(=O)c2ccc(C)cc2)cc1	5.6	-4.6	-3.2	+	4.6	0.2[21 µM]
Cc1cccc(OCc2nnc(SC(C)C(=O)O)n2Cc2ccccc2)c1 (stereo not given)	3.6	3.2	3.9	13.4	-8.2	.
O=C(O)c1cc(S(=O)(=O)Nc2cccc(Oc3ccccc3)c2)ccc1Br	2.7	3.6	2.8	39.1	1.4	.
NCCOc1ccccc1-c1ccccc1	5.5	-0.7	-3.1	-10.7	9.4	.
Cc1ccc(-n2nnnc2SCC#N)cc1	6.1	-8.0	6.2	715.5*	-5.9	0.5
O=C(NC1=NCCS1)c1ccc(OCC2CCCO2)cc1 (stereo not given)	4.4	-2.0	7.9	-5.5	-8.0	.
CC(=O)Nc1ccccc1C(=O)C(=O)Nc1ccc(C(=O)NCC2CCCO2)cc1 (stereo not given)	-2.5	1.2	-2.7	916.8*	-1.8	-0.3
COc1ccc(NC(=S)NC(=O)C2CCC2)cc1	-1.9	-4.5	-5.5	555.1*	0.6	-0.7
O=C(CCNC(=O)c1ccccc1Cl)Nc1cc(C(F)(F)F)ccc1N1CCCC1	0.8	0.1	2.4	3.4	13.8	.
Cc1cccc(Nc2ncnc3c2cnn3Cc2ccccc2)c1	-2.0	-2.7	-4.5	47.2	?	.
Oc1ccc(Cl)cc1C=Nc1ccccc1Br	0.7	-0.7	6.7	-20.7	-2.0	.
CC(=O)Nc1sc2c(c1C(c1ccc(F)cc1)N1CCOCC1)CCCC2 (stereo not given)	5.2	-2.5	-0.9	385.2*	2.5	-0.3
Cc1ccccc1-c1nnc(SCc2ccc(F)cc2)o1	-0.4	-0.8	6.5	+	1.9	-1.0
CC(=O)c1cc(C)ccc1OC(=O)c1ccco1	0.5	-1.5	-4.4	429.1*	6.1	0.9
CC(=O)Nc1ccc(S(=O)(=O)N2CCCC(C(=O)N3CCN(c4ccccc4)CC3)C2)cc1 (stereo not given)	1.4	-7.3	-0.7	-4.1	1.8	.
CCC(C)NC(=O)c1cnc2n(c1=O)CCS2 (stereo not given)	0.6	-0.9	-4.5	-0.5	2.8	.
CC1(C)CC(=O)C(c2ccccc2)(c2ccccc2)C(=O)C1	.	.	0.9	.	.	.
COc1ccc(Br)cc1/C=N/N1C(=O)CSC1=S	5.8	-4.2	-0.8	-18.1	3.2	.
COc1cccc(/C=N/n2cnc3ccccc32)c1OC	-1.1	-2.1	3.8	406.4*	12.1	-0.9
